KB-V1 MDR tox – kills drug-selected multidrug resistant KB-V1 cells; KB-V1 MDR cells viability, CellTiter-Glo, 72 h; Potency, µM (series often up to 46.1 µM), actives largely listed as cytotoxic; 400,000 compounds, 3.4% hits; AID 1347076; note: nearly all actives have a fitted effect of over 60% in size
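Potencies derive from concentration-effect curves fitted to normalized luminescence (CellTiter-Glo) of KB-V1 cells treated for 72 h at 37 degrees C in phenol-red-free DMEM containing 10% FBS.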
MCF10A rerep – DNA re-replication induction in MCF 10a cells. MCF 10A DNA re-replication, Hoechst nuclear intensity, 48 h. 350,000 compounds, 2.9% hits. AID 624296. Potency, µM (highest dose often 46.1 µM), most hits filed as activators; note: nearly all actives have a fitted effect of over 50% in size
HT1080 IDH1KD tx – toxicity to HT-1080 IDH1 knockdown cells (counter line). 360,000 compounds, 2% hits. Potency, µM (highest dose often 46.1 µM), actives largely listed as cytotoxic. HT-1080 IDH1 knockdown viability, ATP luminescence, 48 h. AID 686971
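% activity derives from luminescence (CellTiter-Glo), normalised to DMSO and no-cell wells. HT-1080-IDH1KD cells, 750/well, had 48 h compound exposure at 37 °C.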
KB-3-1 cytotox – kills parental KB-3-1 adenocarcinoma cells. KB-3-1 viability, CellTiter-Glo ATP luminescence, 72 h. Potency, µM (titrated, usually from 46.1 µM), most hits filed as cytotoxic. 400,000 compounds, 1.4% hits; note: nearly all actives have a fitted effect of over 60% in size
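Parental KB-3-1 viability, qHTS format: 72 h compound exposure, 37 °C; CellTiter-Glo; media-only wells and DMSO plates as controls; concentration-effect fits on corrected data.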
HT1080NT lethal – kills 2HG-producing HT-1080-NT fibrosarcoma cells | HT-1080-NT fibrosarcoma viability, CellTiter-Glo ATP luminescence, 48 h | Potency, µM (doses to about 46.1 µM), actives largely listed as cytotoxic | 360,000 compounds, 1.6% hits | AID 686970;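 note: NT is the 2HG producing partner of a matched IDH1 knockdown line; nearly all actives have a fitted effect of over 55% in size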
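HT-1080-NT fibrosarcoma cells (2HG-overproducing), 750 cells/well in RPMI with 5% FBS, dosed after 2 h and incubated 48 h at 37C. CellTiter-Glo luminescence normalized to DMSO and no-cell wells; concentration-response curves fitted and classed.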
SW480 rereplic – DNA re-replication induction in SW480 cells; Potency, µM (titrated, usually from 46.1 µM), hits mostly activators; SW480 DNA re-replication, Hoechst DNA content imaging, 48 h; AID 624297; 340,000 compounds, 1.8% hits; note: nearly all actives have a fitted effect of over 55% in size
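DNA re-replication was detected as more nuclei of elevated Hoechst intensity after 48 hr exposure to compound (23 nL pinned per well of 250 cells).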
Numbers stand for hits; 0 = inactive; ? = inconclusive; - = no result shown; [ ] = dose if it differs, or a comment. Compounds with a hit are over-represented: about 8% of the library has one in this group of screens. Calls come from the whole dose curve; as a rule, active = well fitted curve in the direction sought with a large enough effect; inconclusive = small, poorly fitted or top-dose-only effect, or another doubt; inactive = no such curve, though single readings can be large; an effect the other way counts as inactive or inconclusive.

SMILES | KB-V1 MDR tox | MCF10A rerep | HT1080 IDH1KD tx | KB-3-1 cytotox | HT1080NT lethal | SW480 rereplic
COC(=O)c1c(-c2ccc(OC)cc2)sc2cc3c(cc12)OCO3 | 0 | ? | 0 | 0 | 0 | 0
CCc1ccccc1NC(=O)c1ncoc1-c1ccco1 | 0 | - | - | 0 | - | -
CCOc1cccc(-c2nn3c(-c4ccco4)nnc3s2)c1 | 9.2µM | 0 | 0 | ? | 0 | 0
CCN(CC)c1ccc(NS(=O)(=O)c2cc3[nH]c(=O)c(=O)[nH]c3cc2C)c(C)c1 | ? | - | - | 0 | - | -
COc1ccccc1N(CC(=O)NCc1ccco1)S(=O)(=O)c1ccc(C)cc1 | 0 | 0 | 0 | 0 | 0 | 0
C(#Cc1ccccc1)C[N+]1(CC#Cc2ccccc2)CCCCC1 | 0 | 0 | ? | 18.4µM | ? | 0
O=C(NCc1cccs1)c1ccc(Cn2c(SCc3ccccc3)nc3cccnc32)cc1 | 0 | - | - | 0 | - | -
N#Cc1ccc(NC(=O)Cn2cnc([N+](=O)[O-])c2)cc1 | ? | 0 | 0 | 0 | 0 | 0
O=C(CCS(=O)(=O)c1ccccc1)Nc1nc2ccc(F)cc2s1 | 0 | ? | 0 | ? | 0 | ?
Cc1ccccc1C(=O)Nc1ccc2nc(Nc3cccc(C(F)(F)F)c3)cc(C)c2c1 | 0 | - | - | ? | - | -
CCS(=O)(=O)N1CCN(C(=O)c2ccco2)CC1 | 0 | 8.2µM | 0 | 0 | 0 | 0
CCN(CC)c1nc(-c2ccccc2Cl)c2cc(Br)ccc2n1 | 0 | - | - | 0 | - | -
CN(c1ccccc1)S(=O)(=O)c1ccc(NC(=O)c2ccc(F)cc2)cc1 | 0 | ? | 0 | 0 | 0 | 0
CS(=O)(=O)N(CC(=O)N1CCOCC1)c1cccc(Cl)c1 | 0 | - | 0 | 0 | 0 | -
CNc1ccc(/C=C/C(=O)c2cccc3ccccc23)cc1[N+](=O)[O-] | 14.6µM | ? | 0 | ? | 0 | 16.4µM
Cc1ccc(Cl)cc1N1CCN(C(=O)CN2C(=O)COc3ccc(S(=O)(=O)N4CCCCCC4)cc32)CC1 | 26µM | - | - | ? | - | -
O=C1[C@H](Cc2ccccc2)NCCCC[C@H](c2ccc(Cl)cc2)N1Cc1ccc(Cl)cc1 | ? | ? | 0 | ? | 0 | 0
Cc1ccc2c(c1)Oc1ccc(NC(=O)CCCl)cc1C(=O)N2 | ? | ? | 16µM | 0 | ? | ?
O=C1C=C(NCCN2CCOCC2)C(=O)c2cnccc21 | - | ? | - | - | - | 10µM
CC1CCCCC1NC(=O)c1ccncc1 (stereo not given) | 0 | 0 | 0 | 0 | 0 | 18.4µM
CC(C)(C)c1cc(NC(=O)CCSc2nnc3ccccn23)cc(C(C)(C)C)c1 | 3.7µM | 0 | ? | 0 | 0 | ?
O=C(CSc1nc2ccccc2c(=O)n1NC(=O)Cc1ccccc1)NCc1ccccc1 | 0 | 0 | 0 | 0 | 0 | 0
CCn1c(C(=O)N2CCc3ccccc3C2)cc2oc3ccccc3c21 | 0 | 16µM | 0 | 0 | 0 | 0
Cc1cccc(-n2c(SCC(=O)NCc3ccco3)nc3ccccc3c2=O)c1 | 10µM | ? | ? | 0 | 0 | ?
Cc1ccccc1NC(=O)C(Cl)=C(Cl)Cl | ? | 18µM | ? | ? | ? | ?
SMILES | KB-V1 MDR tox | MCF10A rerep | HT1080 IDH1KD tx | KB-3-1 cytotox | HT1080NT lethal | SW480 rereplic
COc1cccc(C2C=C(c3ccc(OC)cc3OC)Nc3nnnn32)c1 (stereo not given) | 23µM | ? | 0 | ? | 0 | ?
CCCCCCCCN1C(=O)[C@H](CC(=O)N2CCN(C(=O)OCC)CC2)C[C@@]2(C(=O)OCC)CCCC=C12 | ? | - | ? | 0 | ? | -
Cc1cccn2c(Nc3ccc4c(c3)OCCO4)c(-c3ccc(Br)o3)nc12 | ? | - | - | 0 | - | -
O=C(O)CCC(=O)Nc1sc2c(c1C(=O)Nc1ccccc1)CCCCC2 | 0 | ? | ? | ? | 21µM | 0
C=CC(=O)Nc1ccc(Nc2nc(NC3CCC(N(C)C)CC3)nc3c2ncn3C(C)C)cc1 (stereo not given) | 0 | ? | 2.31µM | 1.03µM | ? | 0
CC1(C)OC(=O)C2(Cc3ccc(Cl)cc3N3CCCCC32)C(=O)O1 (stereo not given) | 0 | - | - | 0 | - | -
Brc1cc2c(cc1Br)OCCOCCOCCOCCO2 | 0 | ? | 0 | 0 | 0 | 0
Cc1ccc(S(=O)(=O)c2c(N)n(CCC(C)C)c3nc4ccccc4nc23)cc1 | 13µM | ? | ? | ? | ? | 16µM
Cc1ccccc1CN1C(=O)c2ccccc2S1(=O)=O | 0 | 23µM | 0 | 0 | 0 | 0
CC(=O)N1CCCc2cc(S(=O)(=O)NCc3ccccc3Cl)ccc21 | 0 | - | - | 0 | - | -
O=c1cc(-c2ccccc2)[nH]n1-c1nc2ccccc2[nH]1 | ? | 0 | 13µM | ? | 11µM | ?
Cc1ccc(Cl)cc1NC(=O)CN1C(=O)NC2(CCCCCC2)C1=O | 21µM | 0 | 0 | 0 | 0 | 0
CCOc1cc(/C=N/N=C(\N)c2nonc2N)cc(Br)c1OCc1cccc2ccccc12 | ? | ? | 18.4µM | ? | 23.1µM | ?
CC(=O)NC(c1ccc(N(C)C)cc1)c1cc(Cl)c2cccnc2c1O (stereo not given) | ? | - | ? | 3.3µM | ? | -
Cc1cc(=O)[nH]c(SCCCOc2ccc(F)cc2)n1 | 18µM | 0 | 0 | 0 | 0 | 0
Cc1ccc2cc(C#N)c(N3CCCC3)nc2c1C | 0 | ? | 0 | 0 | 0 | 11µM
COc1ccc(C(=O)C[n+]2cc(Br)cc3ccccc32)cc1 | 0 | - | - | 0 | - | -
CC(NC(=O)CCl)c1ccc(Cl)c(Cl)c1 (stereo not given) | 0 | ? | 16µM | ? | ? | ?
O=C(/C=C/c1ccccc1)Nc1cc(-c2nc3ccccc3o2)ccc1Cl | 0 | - | - | 0 | - | -
COc1ccccc1-c1nn2c(=O)cc(CN3CCN(C(=O)/C=C/c4ccccc4)CC3)nc2s1 | 0 | - | - | 0 | - | -
CCCCN1C(=O)C(CC(=O)NCc2cccc3ccccc23)CC(C(=O)N2CCCCCC2)=C1C (stereo not given) | 9.2µM | - | 0 | ? | 0 | -
COC(=O)c1ccc(C(=O)NC2CCCc3c2cnn3-c2ccccc2F)nc1 (stereo not given) | 4.1µM | 15µM | ? | ? | ? | 18µM
O=C1CC(N2CCN(c3ccc(O)cc3)CC2)C(=O)N1Cc1cccs1 (stereo not given) | 0 | 0 | ? | 0 | ? | 0
CCCn1c(NC(=S)Nc2ccccc2)nc2ccccc21 | 16µM | ? | 0 | ? | 0 | -
Cn1nccc1C(=O)N/N=C/c1c(O)ccc2ccccc12 | ? | 16.4µM | ? | 7.31µM | ? | ?
CNS(=O)(=O)c1cnccc1N1CCN(c2cccc(Cl)c2)CC1 | 0 | 0 | 0 | 0 | 0 | 0

Bioassay records: PubChem, National Center for Advancing Translational Sciences (NCATS)
